PubChem BioAssay (NCATS)
Inconclusive results are not listed. Calls of active or inactive are those of the source. Calls come from the whole dose curve; as a rule, active = well fitted inhibition curve with a large enough effect; inconclusive = small, poorly fitted or top-dose-only effect; inactive = flat fitted curve, though single readings scatter.

Tests used:
Assay in all cases: qHTS profiling for inhibitors of Plasmodium falciparum proliferation (AID 504749); note: nearly all actives have a fitted effect of over 60% in size
Details in all cases: P. falciparum in erythrocytes, SYBR Green DNA, 72 h
[1] = test system: Dd2
How it was run: (§1)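 SYBR Green fluorescence of parasite DNA, read after lysis and overnight dark incubation, measured growth over 72 h in erythrocyte culture at 0.3% parasitemia and 2.5% hematocrit. Data normalised to DMSO and 0.29 uM artemisinin, with plate-drift correction.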

[2] = test system: ECU
How it was run: as §1

[3] = test system: GB4
How it was run: as §1

[4] = test system: HB3
How it was run: as §1

[5] = test system: ICS
How it was run: as §1

[6] = test system: JCK
How it was run: as §1

[7] = test system: N140
How it was run: as §1

[8] = test system: P93_24
How it was run: as §1

[9] = test system: P94_40
How it was run: as §1

[10] = test system: PAD
How it was run: as §1

Measured: Potency
Potency is the fitted concentration of half-maximal effect.

CC(=O)O[C@H]1C(=O)[C@@]2(C)[C@H]([C@H](OC(=O)c3ccccc3)[C@]3(O)C[C@H](OC(=O)[C@H](O)[C@@H](NC(=O)c4ccccc4)c4ccccc4)C(C)=C1C3(C)C)[C@]1(OC(C)=O)CO[C@@H]1C[C@@H]2O
active: [1] 126 nM | [2] 891 nM | [3] 338 nM | [4] 1000 nM | [5] 398 nM | [6] 11200 nM | [7] 631 nM | [8] 631 nM | [9] 355 nM | [10] 708 nM

CC[C@]1(O)CC2CN(CCc3c([nH]c4ccccc34)[C@@](C(=O)OC)(c3cc4c(cc3OC)N(C)[C@H]3[C@@](O)(C(=O)OC)[C@H](OC(C)=O)[C@]5(CC)C=CCN6CC[C@]43[C@@H]65)C2)C1 (some centres undefined)
active: [1] 178 nM | [2] 2240 nM | [3] 1900 nM | [4] 398 nM | [5] 708 nM | [7] 2820 nM | [8] 1260 nM | [9] 1000 nM | [10] 4470 nM
